# Unmarked numbers belong to inactive results. Inconclusive results are not listed. A call without a number means that no potency is given here. Activity calls are given as the source filed them. Unless noted, calls follow the shape of the dose curve; as a rule, active = well fitted curve in the direction sought with a large enough effect in the repeat runs; inconclusive = weak or mixed curves; inactive = no such curve, though single readings can be large; an effect the other way counts as inactive or inconclusive.
# Assays:
# [1] = qHTS assay to identify small molecule antagonists of the androgen receptor (AR) signaling pathway using the MDA cell line in the presence of 0.5 nM R1881 - cell viability counter screen (AID 1259242); also: nearly all actives have a fitted effect of over 45% in size
# Outline: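 Fluorescence from CellTiter-Fluor, which reports protease activity of live cells, was read 30 min after reagent addition to MDA-kb2 cells that had been incubated 16 hr with compound and 0.5 nM R1881.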
# [2] = molecular target: Androgen receptor (Homo sapiens) (UniProt P10275); test: qHTS assay to identify small molecule antagonists of the androgen receptor (AR) signaling pathway using the MDA cell line in the presence of 0.5 nM R1881 (AID 1259243); also: nearly all actives have a fitted effect of over 50% in size
# Chain of Androgen receptor (Homo sapiens) (P10275 whole entry, looked up): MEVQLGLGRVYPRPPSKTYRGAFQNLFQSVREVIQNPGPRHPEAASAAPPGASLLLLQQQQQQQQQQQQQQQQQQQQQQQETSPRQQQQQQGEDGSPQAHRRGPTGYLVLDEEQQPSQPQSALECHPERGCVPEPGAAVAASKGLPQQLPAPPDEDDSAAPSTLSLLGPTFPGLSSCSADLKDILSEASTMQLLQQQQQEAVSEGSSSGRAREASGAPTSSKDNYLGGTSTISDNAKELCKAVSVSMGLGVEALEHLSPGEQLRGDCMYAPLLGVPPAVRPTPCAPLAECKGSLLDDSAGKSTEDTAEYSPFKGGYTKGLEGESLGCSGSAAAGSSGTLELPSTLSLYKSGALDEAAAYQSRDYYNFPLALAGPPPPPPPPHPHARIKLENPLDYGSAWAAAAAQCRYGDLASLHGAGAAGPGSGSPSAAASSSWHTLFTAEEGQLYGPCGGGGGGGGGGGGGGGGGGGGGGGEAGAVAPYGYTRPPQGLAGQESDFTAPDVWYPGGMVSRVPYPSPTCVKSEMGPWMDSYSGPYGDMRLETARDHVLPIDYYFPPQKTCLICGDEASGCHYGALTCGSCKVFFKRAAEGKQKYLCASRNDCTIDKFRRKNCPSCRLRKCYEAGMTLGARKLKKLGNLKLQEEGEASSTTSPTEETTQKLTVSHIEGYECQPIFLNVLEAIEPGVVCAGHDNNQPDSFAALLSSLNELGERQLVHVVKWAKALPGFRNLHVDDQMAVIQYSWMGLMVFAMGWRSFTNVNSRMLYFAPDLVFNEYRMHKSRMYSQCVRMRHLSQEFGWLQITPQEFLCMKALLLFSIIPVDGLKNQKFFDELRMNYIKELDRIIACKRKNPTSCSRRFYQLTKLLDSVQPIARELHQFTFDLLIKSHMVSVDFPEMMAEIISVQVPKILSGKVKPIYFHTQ
# Outline: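 Inhibition of R1881 (0.5 nM final) induced reporter signal was measured in human MDA-kb2 cells; note the MMTV promoter also responds to GR. Exposure lasted 16 hr at 37C.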
# [3] = qHTS assay to identify small molecule phospholipidosis (PLD) inducers (AID 1259344; active = well fitted curve in the direction sought with a large enough effect; an effect the other way counts as inactive or inconclusive)
# Outline: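 Quantitative HTS in HepG2: compound plus LipidTOX Red dye for 24 h, paraformaldehyde fixation with Hoechst 33342, widefield high-content imaging; amiodarone as positive and DMSO as negative control.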
# [4] = qHTS assay to identify small molecule HDAC inhibitors (AID 1259364); also: nearly all actives have a fitted effect of over 45% in size; also: potency is read from the fitted curve at half-maximal effect
# Outline: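 Endogenous HDAC class I/II activity was measured in wild-type HCT-116 cells by HDAC-Glo luminescence after 2 h compound treatment.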
# [5] = qHTS assay to identify small molecule HDAC inhibitors - cell viability counter screen (AID 1259365); also: series mostly up to about 92 µM; nearly all actives have a fitted effect of over 50% in size
# Outline: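 HCT-116 (wild type), 1,500 cells/well, overnight 37C/5% CO2; compound in DMSO 2hr; CellTiter-Glo 30min RT; luminescence read.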
# [6] = qHTS assay to identify small molecule agonists of the sonic hedgehog signaling (Shh) pathway - cell viability counter screen (AID 1259366); also: nearly all actives have a fitted effect of over 50% in size
# Outline: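 CellTiter-Fluor fluorescence read-out, 1 hr at 37C, added after 23hr compound exposure. Cells: 3T3 Gli1-Luc, an NIH/3T3 clone with stably integrated Gli1-Luc reporter, plated 4hr before compound.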
# [7] = qHTS assay to identify small molecule antagonists of the sonic hedgehog signaling (Shh) pathway - cell viability counter screen (AID 1259367); also: nearly all actives have a fitted effect of over 55% in size
# Outline: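 Seed 3T3 Gli1-Luc cells at 2,000 per well; incubate 4 hr; add compound in DMSO, then conditioned medium; incubate at 37C with 5% CO2; add CellTiter-Fluor after 23 hr; read fluorescence 1 hr later.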
# [8] = qHTS assay to identify small molecule agonists of the sonic hedgehog signaling (Shh) pathway (AID 1259368; calls by dose curve;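 also: NIH/3T3-derived 3T3Gli1-Luc cells carrying a stable Gli1-driven firefly luciferase reporter; series mostly up to about 92 µM; nearly all actives have a fitted effect of over 15% in size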)
# Outline: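 Luminescent signal was taken as a measure of Gli1-controlled luciferase expression in stably transfected NIH/3T3-derived cells that had been treated for 24 hr with compounds delivered in DMSO.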
# [9] = qHTS assay to identify small molecule antagonists of the sonic hedgehog signaling (Shh) pathway (AID 1259369; calls by dose curve; also: nearly all actives have a fitted effect of over 45% in size)
# Outline: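 Screening used 3T3Gli1-Luc cells at 2,000 per well, compounds delivered in DMSO, and conditioned medium as agonist stimulus; plates incubated 24hr at 37 C and 5% CO2 before a 30min luciferase step.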
# [10] = molecular target: Estrogen receptor (Homo sapiens) (UniProt P03372); test: qHTS assay to identify small molecule antagonists of the estrogen receptor alpha (ER-alpha) signaling pathway using the BG1 cell line in the presence of 0.1 nM 17-beta-estradiol (AID 1259244); also: nearly all actives have a fitted effect of over 50% in size
# Chain of Estrogen receptor (Homo sapiens) (P03372 whole entry, looked up): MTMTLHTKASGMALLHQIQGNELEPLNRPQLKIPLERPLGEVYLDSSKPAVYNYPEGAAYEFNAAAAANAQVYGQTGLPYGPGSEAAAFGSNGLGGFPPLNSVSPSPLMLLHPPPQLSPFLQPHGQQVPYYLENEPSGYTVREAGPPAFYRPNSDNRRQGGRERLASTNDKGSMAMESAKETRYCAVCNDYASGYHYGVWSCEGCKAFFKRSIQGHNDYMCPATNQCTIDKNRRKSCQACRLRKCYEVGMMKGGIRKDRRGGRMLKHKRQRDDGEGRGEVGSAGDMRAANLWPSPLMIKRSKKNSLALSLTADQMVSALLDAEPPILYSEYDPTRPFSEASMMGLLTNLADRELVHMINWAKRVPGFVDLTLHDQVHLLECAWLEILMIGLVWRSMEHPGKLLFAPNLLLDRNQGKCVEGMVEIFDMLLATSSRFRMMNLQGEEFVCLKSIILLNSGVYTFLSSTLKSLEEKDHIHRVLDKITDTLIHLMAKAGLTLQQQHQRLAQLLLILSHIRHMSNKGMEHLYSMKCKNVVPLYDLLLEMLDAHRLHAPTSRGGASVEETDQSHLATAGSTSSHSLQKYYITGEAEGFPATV
# Outline: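 Quantitative high-throughput screen in VM7Luc4E2 cells: compound plus 0.1 nM E2 (final), 22 h, 37C, 5% CO2; ONE-Glo added, 30 min room temperature, luminescence measured.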
SMILES,Potency [1],Potency [2],Potency [3],Potency [4],outcome [5],Potency [6],Potency [7],outcome [8],Potency [9],Potency [10],PLD induction [3]
CCC1(c2ccccc2)C(=O)N(COC)C(=O)N(COC)C1=O,inactive,inactive,inactive,inactive,inactive,inactive,inactive,inactive,inactive,,
COc1cccc([C@@]2(O)CCCC[C@@H]2CN(C)C)c1,inactive,inactive,inactive,inactive,,inactive,inactive,inactive,,,
CCC1(c2ccccc2)CCC(=O)NC1=O (stereo not drawn),inactive,inactive,,inactive,inactive,inactive,inactive,inactive,,inactive,
CNC(=O)Oc1ccccc1C(C)C,inactive,inactive,,inactive,,inactive,inactive,inactive,inactive,inactive,
Clc1ccc(C(Cl)(Cl)Cl)cn1,inactive,inactive,,inactive,inactive,,inactive,inactive,inactive,inactive,
O=C/C=C/c1ccco1,inactive,inactive,,,inactive,,inactive,inactive,inactive,inactive,
CCN(CCO)CCO,inactive,,,inactive,inactive,inactive,inactive,inactive,inactive,inactive,
O=S1(=O)OCCO1,inactive,inactive,,inactive,,inactive,inactive,inactive,inactive,,
CCOP(=O)(CN(CCO)CCO)OCC,inactive,,,inactive,inactive,inactive,inactive,inactive,inactive,inactive,
C[N+]1(C)CCCCC1,inactive,inactive,,inactive,,inactive,inactive,inactive,inactive,,
CCOc1cc(OP(=S)(OC)OC)nc(CC)n1,inactive,,,inactive,inactive,inactive,inactive,inactive,,inactive,
CC1NCCOC1c1ccccc1 (stereo not drawn),inactive,,,inactive,inactive,inactive,inactive,inactive,inactive,inactive,
CCc1ccc(C2CCNCC2)cc1,inactive,inactive,,inactive,inactive,inactive,,inactive,,,
Oc1ccc(Cc2ccc(O)cc2)cc1,inactive,,,inactive,inactive,inactive,inactive,inactive,,inactive,
COC(=O)c1ccccc1CS(=O)(=O)NC(=O)Nc1nc(OC)cc(OC)n1,inactive,,,inactive,inactive,inactive,inactive,inactive,,inactive,
ClCCN1CCCC1,inactive,,,inactive,inactive,inactive,inactive,inactive,,inactive,
CCOC(=O)Nc1cccc(OC(=O)Nc2ccccc2)c1,inactive,,,3.86 µM (active),inactive,inactive,inactive,inactive,inactive,inactive,
S=C=S,inactive,,inactive,inactive,,inactive,inactive,inactive,inactive,inactive,
Cn1c(CCCC(=O)O)nc2cc(N(CCCl)CCCl)ccc21,inactive,,inactive,,inactive,inactive,inactive,inactive,,inactive,
CCN[C@H](C)Cc1cccc(C(F)(F)F)c1,inactive,,inactive,inactive,,inactive,inactive,inactive,inactive,inactive,
CC(O)CCl (stereo not drawn),inactive,,,inactive,inactive,inactive,inactive,inactive,,inactive,
CCN(CC)CCOC(=O)C(O)(c1ccccc1)c1ccccc1,inactive,,inactive,inactive,inactive,inactive,inactive,inactive,inactive,inactive,
BrCc1ccc(Br)cc1,inactive,inactive,,inactive,,inactive,inactive,inactive,inactive,,
CCOC(=O)NC(C)(C)Cc1ccc(Cl)cc1,inactive,,,inactive,inactive,inactive,inactive,inactive,inactive,inactive,18.3% [at 1.53 µM]
CC(C)(N)Cc1ccc(Cl)cc1,inactive,,inactive,inactive,inactive,inactive,inactive,inactive,inactive,inactive,
CCOC(=O)c1ncn2c1CN(C)C(=O)c1c(I)cccc1-2,inactive,,inactive,,inactive,inactive,,inactive,,inactive,
Nc1c(Cl)c(F)nc(OCC(=O)O)c1Cl,inactive,inactive,,,inactive,,inactive,inactive,,,
CC(C)[N+](C)(CCC(C(N)=O)(c1ccccc1)c1ccccc1)C(C)C,inactive,,inactive,inactive,inactive,inactive,inactive,inactive,inactive,inactive,
COc1ccc(C=O)cc1O,inactive,inactive,,inactive,,inactive,inactive,inactive,inactive,,

# — PubChem BioAssay (Tox21)
